# From publication PMC7862700, “An all-to-all approach to the identification of sequence-specific readers for epigenetic DNA modifications on cytosine”
# What was measured:
# Test in all cases: DAPPL (digital affinity profiling via proximity ligation, sequencing); 10 mM Tris-HCl pH 7.5, 50 mM NaCl, 1 mM DTT, 4% glycerol, room temperature, 30 min; GST-TFs on glutathione beads, 16-mer random dsDNA library, 0.1% formaldehyde crosslink after washing; high values mean tight binding
# Details in all cases: protein: recombinant; tags: N-terminal GST; dsDNA, one strand shown
# FLI1 = biological target: T1, FLI1 (Homo sapiens, UniProt Q01543 1-452)
# T1 sequence: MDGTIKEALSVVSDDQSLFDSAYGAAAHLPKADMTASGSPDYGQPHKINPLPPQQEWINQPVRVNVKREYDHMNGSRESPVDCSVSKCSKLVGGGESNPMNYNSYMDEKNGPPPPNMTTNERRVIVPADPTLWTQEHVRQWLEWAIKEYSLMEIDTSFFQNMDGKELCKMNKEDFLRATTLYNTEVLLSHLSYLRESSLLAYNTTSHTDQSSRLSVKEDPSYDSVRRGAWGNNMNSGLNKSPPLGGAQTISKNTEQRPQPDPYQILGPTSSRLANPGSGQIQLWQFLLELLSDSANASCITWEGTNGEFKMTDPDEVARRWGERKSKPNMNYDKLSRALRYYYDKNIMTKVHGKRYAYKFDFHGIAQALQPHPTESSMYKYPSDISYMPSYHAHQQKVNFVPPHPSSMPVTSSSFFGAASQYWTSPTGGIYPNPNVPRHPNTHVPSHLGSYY
# Summary of the method: (§1)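 Human transcription factors were made in yeast as GST fusions, captured on glutathione beads and barcoded with DNA. With a tag-only sample included, the pool was incubated with 200 nmole of a random double-stranded 16-mer DNA library in Tris/NaCl/DTT/glycerol buffer at room temperature for 30 min, then crosslinked with 0.1% formaldehyde after washing, ligated by proximity, amplified and sequenced. For binding signal, each hexamer's read frequency for a factor is divided by its frequency for the tag-only sample.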
# ELK1 = biological target: T2, ELK1 (Homo sapiens, UniProt P19419 1-428)
# T2 sequence: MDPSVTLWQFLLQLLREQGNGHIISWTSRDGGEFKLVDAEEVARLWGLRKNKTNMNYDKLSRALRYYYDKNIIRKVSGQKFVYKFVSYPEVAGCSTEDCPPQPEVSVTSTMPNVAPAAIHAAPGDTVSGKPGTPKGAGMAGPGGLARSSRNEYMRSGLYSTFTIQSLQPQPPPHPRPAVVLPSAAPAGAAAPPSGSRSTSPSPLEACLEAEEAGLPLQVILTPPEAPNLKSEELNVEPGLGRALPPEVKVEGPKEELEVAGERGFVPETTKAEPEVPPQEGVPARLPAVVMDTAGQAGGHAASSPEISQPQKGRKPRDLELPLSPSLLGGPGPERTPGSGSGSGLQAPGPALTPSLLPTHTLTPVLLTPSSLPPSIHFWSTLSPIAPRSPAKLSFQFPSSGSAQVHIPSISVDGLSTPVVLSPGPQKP
# Summary of the method: as §1
# GABPA = biological target: T3, GABPA (Homo sapiens, UniProt Q06546 1-454)
# T3 sequence: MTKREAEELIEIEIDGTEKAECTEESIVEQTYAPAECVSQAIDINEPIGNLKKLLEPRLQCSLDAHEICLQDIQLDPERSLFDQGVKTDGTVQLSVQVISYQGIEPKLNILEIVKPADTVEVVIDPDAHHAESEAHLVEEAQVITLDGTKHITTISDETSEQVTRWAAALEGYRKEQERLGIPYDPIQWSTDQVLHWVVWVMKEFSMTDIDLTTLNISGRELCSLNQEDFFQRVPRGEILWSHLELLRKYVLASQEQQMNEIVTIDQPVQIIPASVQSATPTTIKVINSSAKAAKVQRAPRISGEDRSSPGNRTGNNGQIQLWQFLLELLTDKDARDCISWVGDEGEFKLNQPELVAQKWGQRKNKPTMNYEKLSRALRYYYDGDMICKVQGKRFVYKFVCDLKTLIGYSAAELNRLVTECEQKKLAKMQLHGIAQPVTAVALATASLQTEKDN
# Summary of the method: as §1
# ERG = biological target: T4, ERG (Homo sapiens, UniProt P11308 1-479)
# T4 sequence: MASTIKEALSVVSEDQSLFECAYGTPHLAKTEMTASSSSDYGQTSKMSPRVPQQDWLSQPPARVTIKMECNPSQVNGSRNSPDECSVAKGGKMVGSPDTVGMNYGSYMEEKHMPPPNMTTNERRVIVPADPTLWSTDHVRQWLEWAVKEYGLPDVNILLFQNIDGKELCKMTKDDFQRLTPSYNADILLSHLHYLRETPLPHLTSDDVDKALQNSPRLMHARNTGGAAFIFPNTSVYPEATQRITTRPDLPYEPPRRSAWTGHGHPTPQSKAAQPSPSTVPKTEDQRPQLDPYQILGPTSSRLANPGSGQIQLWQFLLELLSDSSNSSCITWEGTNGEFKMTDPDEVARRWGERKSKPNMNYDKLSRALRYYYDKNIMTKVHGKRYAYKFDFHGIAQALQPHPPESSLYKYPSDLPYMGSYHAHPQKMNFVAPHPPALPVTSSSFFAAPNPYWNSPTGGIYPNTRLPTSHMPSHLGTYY
# Summary of the method: as §1
# ELF1 = ELF1 (Homo sapiens, UniProt P32519 1-619)
# Chain of ELF1 (P32519 whole entry): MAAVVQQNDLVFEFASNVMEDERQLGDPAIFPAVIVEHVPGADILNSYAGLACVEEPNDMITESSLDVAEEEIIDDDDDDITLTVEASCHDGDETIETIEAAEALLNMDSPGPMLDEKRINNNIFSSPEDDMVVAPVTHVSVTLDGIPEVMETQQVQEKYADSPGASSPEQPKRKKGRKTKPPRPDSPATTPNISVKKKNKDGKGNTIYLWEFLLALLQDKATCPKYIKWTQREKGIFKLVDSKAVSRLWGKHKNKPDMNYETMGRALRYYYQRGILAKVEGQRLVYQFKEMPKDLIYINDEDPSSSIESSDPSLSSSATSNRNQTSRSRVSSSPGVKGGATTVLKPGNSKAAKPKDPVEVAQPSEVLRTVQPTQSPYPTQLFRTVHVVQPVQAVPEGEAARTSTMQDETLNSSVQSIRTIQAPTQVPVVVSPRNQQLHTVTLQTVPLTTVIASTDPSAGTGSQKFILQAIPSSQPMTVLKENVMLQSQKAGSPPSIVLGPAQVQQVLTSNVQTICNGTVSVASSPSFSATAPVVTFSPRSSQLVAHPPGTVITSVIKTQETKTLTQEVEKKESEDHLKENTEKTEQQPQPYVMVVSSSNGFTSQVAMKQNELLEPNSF
# Summary of the method: as §1
# EHF = biological target: T5, EHF (Homo sapiens, UniProt Q9NZC4 1-300)
# T5 sequence: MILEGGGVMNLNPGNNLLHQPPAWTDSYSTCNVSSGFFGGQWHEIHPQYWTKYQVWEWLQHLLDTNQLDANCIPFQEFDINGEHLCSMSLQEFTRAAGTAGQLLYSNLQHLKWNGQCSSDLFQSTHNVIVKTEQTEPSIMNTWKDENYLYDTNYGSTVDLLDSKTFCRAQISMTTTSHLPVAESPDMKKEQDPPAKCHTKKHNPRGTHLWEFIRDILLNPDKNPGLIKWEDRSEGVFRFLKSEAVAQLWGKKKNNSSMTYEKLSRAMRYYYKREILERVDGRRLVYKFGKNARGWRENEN
# Summary of the method: as §1
# SPI1 [1] = biological target: SPI1 (Homo sapiens, UniProt P17947 1-270)
# Summary of the method: as §1
# SPIB = SPIB (Homo sapiens, UniProt Q01892 1-262)
# Chain of SPIB (Q01892 whole entry): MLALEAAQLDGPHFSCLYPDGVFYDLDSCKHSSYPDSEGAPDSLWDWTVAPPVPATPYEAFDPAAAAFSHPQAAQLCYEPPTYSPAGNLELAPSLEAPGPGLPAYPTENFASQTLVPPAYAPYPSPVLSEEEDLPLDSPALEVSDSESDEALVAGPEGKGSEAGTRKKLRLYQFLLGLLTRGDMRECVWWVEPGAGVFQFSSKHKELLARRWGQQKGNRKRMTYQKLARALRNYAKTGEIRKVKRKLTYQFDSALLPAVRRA
# Summary of the method: as §1
# ELK3 = biological target: T6, ELK3 (Homo sapiens, UniProt P41970 1-407)
# T6 sequence: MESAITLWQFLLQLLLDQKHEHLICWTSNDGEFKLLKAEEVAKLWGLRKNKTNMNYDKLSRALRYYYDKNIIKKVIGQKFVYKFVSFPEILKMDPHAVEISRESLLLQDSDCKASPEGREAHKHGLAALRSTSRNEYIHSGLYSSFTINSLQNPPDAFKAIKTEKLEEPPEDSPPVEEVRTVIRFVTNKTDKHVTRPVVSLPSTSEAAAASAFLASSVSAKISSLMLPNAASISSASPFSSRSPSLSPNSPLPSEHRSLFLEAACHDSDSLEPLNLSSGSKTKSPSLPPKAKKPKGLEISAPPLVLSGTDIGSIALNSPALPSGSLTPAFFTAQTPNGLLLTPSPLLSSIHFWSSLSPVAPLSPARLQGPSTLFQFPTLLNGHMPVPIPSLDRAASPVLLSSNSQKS
# Summary of the method: as §1
# ETV5 = ETV5 (Homo sapiens, UniProt P41161 1-510)
# Chain of ETV5 (P41161 whole entry): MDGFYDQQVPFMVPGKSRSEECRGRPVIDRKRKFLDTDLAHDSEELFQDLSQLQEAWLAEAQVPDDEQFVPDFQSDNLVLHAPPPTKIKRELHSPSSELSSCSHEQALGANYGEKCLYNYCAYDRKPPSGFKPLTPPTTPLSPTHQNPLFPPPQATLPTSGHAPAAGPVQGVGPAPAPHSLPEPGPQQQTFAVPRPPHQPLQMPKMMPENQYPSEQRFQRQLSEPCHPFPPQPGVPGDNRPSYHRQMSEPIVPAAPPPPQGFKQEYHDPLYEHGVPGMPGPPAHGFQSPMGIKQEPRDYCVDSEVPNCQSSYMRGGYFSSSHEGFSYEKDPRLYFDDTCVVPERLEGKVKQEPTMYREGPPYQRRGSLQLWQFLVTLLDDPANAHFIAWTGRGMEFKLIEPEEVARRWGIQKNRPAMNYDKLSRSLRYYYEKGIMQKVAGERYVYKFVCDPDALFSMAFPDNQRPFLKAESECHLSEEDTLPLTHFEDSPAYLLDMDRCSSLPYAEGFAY
# Summary of the method: as §1
# SPIC = biological target: T7, SPIC (Homo sapiens, UniProt Q8N5J4 1-248)
# T7 sequence: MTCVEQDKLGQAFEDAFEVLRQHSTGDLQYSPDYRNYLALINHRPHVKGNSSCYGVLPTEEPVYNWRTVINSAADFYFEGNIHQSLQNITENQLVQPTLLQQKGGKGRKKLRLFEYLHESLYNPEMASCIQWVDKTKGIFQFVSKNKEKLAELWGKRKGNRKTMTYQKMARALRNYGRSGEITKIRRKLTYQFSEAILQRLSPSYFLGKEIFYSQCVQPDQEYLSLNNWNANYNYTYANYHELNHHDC
# Summary of the method: as §1
# ELF4 = ELF4 (Homo sapiens, UniProt Q99607 1-663)
# Chain of ELF4 (Q99607 whole entry): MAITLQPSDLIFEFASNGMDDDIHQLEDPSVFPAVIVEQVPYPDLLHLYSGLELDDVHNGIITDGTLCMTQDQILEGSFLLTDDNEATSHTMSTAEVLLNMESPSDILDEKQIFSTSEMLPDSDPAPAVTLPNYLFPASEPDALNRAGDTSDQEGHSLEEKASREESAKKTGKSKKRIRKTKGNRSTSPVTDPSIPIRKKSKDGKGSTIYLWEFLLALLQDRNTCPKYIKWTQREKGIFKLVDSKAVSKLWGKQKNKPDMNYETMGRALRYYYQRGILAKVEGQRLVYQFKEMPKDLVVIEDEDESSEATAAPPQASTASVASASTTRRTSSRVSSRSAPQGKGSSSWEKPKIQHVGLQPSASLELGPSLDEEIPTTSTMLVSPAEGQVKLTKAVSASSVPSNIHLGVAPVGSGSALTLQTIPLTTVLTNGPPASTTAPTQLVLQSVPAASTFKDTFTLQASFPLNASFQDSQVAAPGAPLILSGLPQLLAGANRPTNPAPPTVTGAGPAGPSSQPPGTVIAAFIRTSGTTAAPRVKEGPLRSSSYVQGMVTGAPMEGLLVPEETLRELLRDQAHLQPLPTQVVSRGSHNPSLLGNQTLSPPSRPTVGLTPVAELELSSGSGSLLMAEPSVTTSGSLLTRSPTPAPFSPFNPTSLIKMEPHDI
# Summary of the method: as §1
# ELK4 = biological target: T8, ELK4 (Homo sapiens, UniProt P28324-2 1-405)
# T8 sequence: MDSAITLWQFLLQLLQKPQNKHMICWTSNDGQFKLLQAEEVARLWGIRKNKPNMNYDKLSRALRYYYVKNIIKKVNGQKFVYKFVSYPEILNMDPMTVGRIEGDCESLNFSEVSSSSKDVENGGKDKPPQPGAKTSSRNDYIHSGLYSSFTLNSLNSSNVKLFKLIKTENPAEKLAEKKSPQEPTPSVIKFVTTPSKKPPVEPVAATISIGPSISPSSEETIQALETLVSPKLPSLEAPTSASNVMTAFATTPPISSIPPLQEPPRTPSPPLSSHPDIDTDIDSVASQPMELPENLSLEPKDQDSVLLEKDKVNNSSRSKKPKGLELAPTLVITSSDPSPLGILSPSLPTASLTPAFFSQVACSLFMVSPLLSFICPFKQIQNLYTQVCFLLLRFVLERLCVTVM
# Summary of the method: as §1
# ETV2 = biological target: T9, ETV2 (Homo sapiens, UniProt O00321 1-342)
# T9 sequence: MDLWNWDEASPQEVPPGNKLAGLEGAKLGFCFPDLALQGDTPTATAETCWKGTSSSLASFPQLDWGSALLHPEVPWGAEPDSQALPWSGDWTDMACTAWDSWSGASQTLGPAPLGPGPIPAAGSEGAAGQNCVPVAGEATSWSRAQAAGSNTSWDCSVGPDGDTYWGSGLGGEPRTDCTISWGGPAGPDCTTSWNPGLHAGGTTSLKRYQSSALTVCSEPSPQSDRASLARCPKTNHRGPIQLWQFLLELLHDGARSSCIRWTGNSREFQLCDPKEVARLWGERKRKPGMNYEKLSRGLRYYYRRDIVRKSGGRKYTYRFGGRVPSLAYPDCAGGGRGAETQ
# Summary of the method: as §1
# ELF3 = biological target: T10, ELF3 (Homo sapiens, UniProt P78545 1-371)
# T10 sequence: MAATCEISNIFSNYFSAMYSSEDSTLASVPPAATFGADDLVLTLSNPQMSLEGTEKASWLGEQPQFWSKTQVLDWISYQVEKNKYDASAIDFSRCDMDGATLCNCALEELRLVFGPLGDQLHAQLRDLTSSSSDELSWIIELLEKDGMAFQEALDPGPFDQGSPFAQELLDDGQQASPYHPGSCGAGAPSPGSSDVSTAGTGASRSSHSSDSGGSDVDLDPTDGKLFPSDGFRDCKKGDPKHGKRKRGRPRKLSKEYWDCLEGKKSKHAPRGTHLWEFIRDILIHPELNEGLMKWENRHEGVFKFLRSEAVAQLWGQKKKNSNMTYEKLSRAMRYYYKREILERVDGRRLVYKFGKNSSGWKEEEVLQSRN
# Summary of the method: as §1
# ETV1 = ETV1 (Homo sapiens, UniProt P50549 1-477)
# Chain of ETV1 (P50549 whole entry): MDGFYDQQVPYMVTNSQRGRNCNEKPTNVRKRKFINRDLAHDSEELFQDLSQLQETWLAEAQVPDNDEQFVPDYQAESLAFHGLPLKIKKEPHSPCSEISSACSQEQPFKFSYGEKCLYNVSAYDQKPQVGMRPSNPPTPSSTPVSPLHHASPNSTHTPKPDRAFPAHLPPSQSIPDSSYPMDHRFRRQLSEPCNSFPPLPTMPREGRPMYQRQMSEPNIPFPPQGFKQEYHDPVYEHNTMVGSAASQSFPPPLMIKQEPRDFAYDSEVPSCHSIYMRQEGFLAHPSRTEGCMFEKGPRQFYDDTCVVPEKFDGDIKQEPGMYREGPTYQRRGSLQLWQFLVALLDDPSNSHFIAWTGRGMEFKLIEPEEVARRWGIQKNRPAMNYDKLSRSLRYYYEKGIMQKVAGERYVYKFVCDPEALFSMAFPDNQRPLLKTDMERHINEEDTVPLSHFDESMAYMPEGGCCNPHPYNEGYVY
# Summary of the method: as §1
# SPI1 [2] = biological target: SPI1 (Homo sapiens, UniProt P17947 1-270); remark: listed apart in the source
# Summary of the method: as §1
# FEV = biological target: T11, FEV (Homo sapiens, UniProt Q99581 1-238)
# T11 sequence: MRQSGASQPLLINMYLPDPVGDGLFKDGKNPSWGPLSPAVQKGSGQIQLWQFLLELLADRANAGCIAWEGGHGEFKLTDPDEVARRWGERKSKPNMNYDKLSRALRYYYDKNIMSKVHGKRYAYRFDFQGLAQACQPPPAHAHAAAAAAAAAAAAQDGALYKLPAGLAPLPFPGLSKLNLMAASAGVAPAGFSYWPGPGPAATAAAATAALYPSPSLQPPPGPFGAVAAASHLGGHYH
# Summary of the method: as §1
sequence,measurement,setting,value
CAATAG,binding signal,FLI1,"1.07 fold enrichment (6-mer frequency, TF over GST control)"
same,binding signal,ELK1,"1.07 fold enrichment (6-mer frequency, TF over GST control)"
same,binding signal,GABPA,"1.22 fold enrichment (6-mer frequency, TF over GST control)"
same,binding signal,ERG,"1.04 fold enrichment (6-mer frequency, TF over GST control)"
same,binding signal,ELF1,"1.07 fold enrichment (6-mer frequency, TF over GST control)"
same,binding signal,EHF,"1.13 fold enrichment (6-mer frequency, TF over GST control)"
same,binding signal,SPI1 [1],"1.04 fold enrichment (6-mer frequency, TF over GST control)"
same,binding signal,SPIB,"1.08 fold enrichment (6-mer frequency, TF over GST control)"
same,binding signal,ELK3,"1.13 fold enrichment (6-mer frequency, TF over GST control)"
same,binding signal,ETV5,"1.11 fold enrichment (6-mer frequency, TF over GST control)"
same,binding signal,SPIC,"1.07 fold enrichment (6-mer frequency, TF over GST control)"
same,binding signal,ELF4,"1.09 fold enrichment (6-mer frequency, TF over GST control)"
same,binding signal,ELK4,"1.15 fold enrichment (6-mer frequency, TF over GST control)"
same,binding signal,ETV2,"1.01 fold enrichment (6-mer frequency, TF over GST control)"
same,binding signal,ELF3,"1.2 fold enrichment (6-mer frequency, TF over GST control)"
same,binding signal,ETV1,"1.02 fold enrichment (6-mer frequency, TF over GST control)"
GGAAGT,binding signal,FLI1,"2.88 fold enrichment (6-mer frequency, TF over GST control)"
same,binding signal,ELK1,"3.29 fold enrichment (6-mer frequency, TF over GST control)"
same,binding signal,GABPA,"2.57 fold enrichment (6-mer frequency, TF over GST control)"
same,binding signal,ERG,"3.6 fold enrichment (6-mer frequency, TF over GST control)"
same,binding signal,ELF1,"2.87 fold enrichment (6-mer frequency, TF over GST control)"
same,binding signal,EHF,"3.23 fold enrichment (6-mer frequency, TF over GST control)"
same,binding signal,SPI1 [2],"4.86 fold enrichment (6-mer frequency, TF over GST control)"
same,binding signal,SPIB,"3.19 fold enrichment (6-mer frequency, TF over GST control)"
same,binding signal,ELK3,"3.36 fold enrichment (6-mer frequency, TF over GST control)"
same,binding signal,FEV,"3.88 fold enrichment (6-mer frequency, TF over GST control)"
same,binding signal,ETV5,"3.34 fold enrichment (6-mer frequency, TF over GST control)"
same,binding signal,SPIC,"3.41 fold enrichment (6-mer frequency, TF over GST control)"
same,binding signal,ELF4,"2.72 fold enrichment (6-mer frequency, TF over GST control)"
same,binding signal,ELK4,"2.27 fold enrichment (6-mer frequency, TF over GST control)"
same,binding signal,ETV2,"2.85 fold enrichment (6-mer frequency, TF over GST control)"
same,binding signal,ELF3,"3.25 fold enrichment (6-mer frequency, TF over GST control)"
same,binding signal,ETV1,"3.33 fold enrichment (6-mer frequency, TF over GST control)"
